Shown are actives, neighbours in structure and some others; about 8.2% of the full set was active somewhere.
ELG1 DNA repair: qHTS screen for small molecules that inhibit ELG1-dependent DNA repair in human embryonic kidney (HEK293T) cells expressing luciferase-tagged ELG1 | HEK293T ELG1-luciferase reporter, luminescence, 16 h; DNA damage induced by 5-fluorouridine | Potency, µM (titrated, usually from 46.1 µM), most hits filed as inhibitors | hit rate 2.3% among 330,000 | AID 504467, 2011; also: nearly all actives have a fitted effect of over 55% in size
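Overnight (16 hr) co-exposure of 2,000 cells/well to 5-fluorouridine and compound at 37 °C preceded detection. Luciferase was quantified via ONE-Glo luminescence; loss of signal denotes inhibition.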
KB-3-1 tox: qHTS assay for MDR1-selective chemotherapeutics: Primary screen using the parental adenocarcinoma cell KB-3-1 | AID 1347075, 2019 | hit rate 1.4% among 400,000 | Potency, µM (titrated, usually from 46.1 µM), usual class: cytotoxic | KB-3-1 viability, CellTiter-Glo ATP luminescence, 72 h; also: nearly all actives have a fitted effect of over 60% in size
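KB-3-1 cells, DMEM (no phenol red) + 10% FBS; compound by pin transfer, 72 h, 37 °C. Readout: CellTiter-Glo luminescence after 10 min. Data normalized, curve-fitted.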
SW480 rerep: A quantitative high throughput screen for small molecules that induce DNA re-replication in SW480 colon adenocarcinoma cells | hit rate 1.8% among 340,000 | Potency, µM (titrated, usually from 46.1 µM), most hits filed as activators | AID 624297, 2012 | SW480 DNA re-replication, Hoechst DNA content imaging, 48 h; also: nearly all actives have a fitted effect of over 55% in size
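DNA re-replication was detected as more nuclei of elevated Hoechst intensity after 48 hr exposure to compound (23 nL pinned per well of 250 cells).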
KB-V1 MDR tox: qHTS assay for MDR1-selective chemotherapeutics: Primary screen using the drug-selected MDR subline cells KB-V1. KB-V1 MDR cells viability, CellTiter-Glo, 72 h. Potency, µM (top dose mostly 46.1 µM), actives largely listed as cytotoxic. hit rate 3.4% among 400,000; also: nearly all actives have a fitted effect of over 60% in size
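Following 72 h at 37 degrees C with compound, KB-V1 cell viability was read by CellTiter-Glo luminescence, medium being phenol-red-free DMEM plus 10% FBS; concentration-response parameters came from normalized, curve-fitted qHTS data.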
MCF10A rereplic: A quantitative high throughput screen for small molecules that induce DNA re-replication in MCF 10a normal breast cells. hit rate 2.9% among 350,000. AID 624296, 2012. MCF 10A DNA re-replication, Hoechst nuclear intensity, 48 h. Potency, µM (series often up to 46.1 µM), usual class: activators; also: nearly all actives have a fitted effect of over 50% in size
Numbers stand for hits; n = inactive; u = inconclusive; x = not tested or not shown; [ ] = another dose, or the depositor's remark. Calls follow the shape of the dose curve; as a rule, active = well fitted curve in the direction sought with a large enough effect; inconclusive = small, poorly fitted or top-dose-only effect, or another doubt; inactive = no such curve, though single readings can be large; an effect the other way counts as inactive or inconclusive.

SMILES	ELG1 DNA repair	KB-3-1 tox	SW480 rerep	KB-V1 MDR tox	MCF10A rereplic
Cc1ccc(CONC(=O)c2cccc(C)c2)cc1	u	n	n	n	n
COC(=O)[C@@]12C[C@@H](CC(=O)NCc3ccc(C)o3)C(=O)N(Cc3ccco3)C1=CCC(C)(C)C2	x	n	x	u	x
Cc1cc(C)cc(-n2c(SCC(=O)NC3CCCCC3)nc3c([nH]c4ccccc43)c2=O)c1	x	n	x	n	x
CCOc1ccc(CCNC(=O)c2cc3c(=O)oc4ccc(C)cc4c3s2)cc1OCC	x	n	x	u	x
C#C[C@]1(OC(C)=O)CC[C@H]2[C@@H]3CCC4=C/C(=N/O)CC[C@@H]4[C@H]3CC[C@@]21CC	x	x	n	x	u
COc1ccc(/C=N/NC(=O)CNC(=O)c2ccc3c(c2)OCCO3)cc1OC	n	n	n	n	n
Cc1cccc(-n2c(=O)c3c(c4cc(C)ccc4n3C)n(CC(=O)N3CCCC3)c2=O)c1	x	n	x	u	x
Cc1cccc(CNc2ncnc3ccc(-c4ccc5c(c4)OCCO5)cc23)c1	u	8.2µM	n	n	u
O=C(COc1ccccc1-c1nc(-c2ccccc2)no1)Nc1ccc([N+](=O)[O-])cc1	x	n	x	n	x
CCc1ccccc1NC(=O)CSc1nc2c(c(=O)[nH]1)CN(Cc1ccccc1OC)CC2	x	n	x	n	x
Cc1nn2c(-c3cccc(NC(=O)CSc4nc5ccccc5o4)c3)nnc2c2ccccc12	u	n	n	u	10µM
NS(=O)(=O)c1ccc(CNC(=O)c2ccc(Cl)c([N+](=O)[O-])c2)cc1	n	n	n	n	n
CC1=C(n2nnc3ccccc32)C(c2ccccc2)C(C#N)=C(N)O1 (stereo unspecified)	n	n	n	n	n
COc1ccc(-c2cc(C(=O)NCc3ccc(F)cc3)no2)cc1	x	n	x	n	x
CC(C)c1ccc(-n2nc3ccc(N)cc3n2)cc1	u	n	23.1µM	n	23.1µM
CCc1cc(C(=O)N2CCN(c3ccccn3)CC2)sc1C	n	n	n	n	n
CCn1c(N2CCN(CC(=O)c3c(C)n(C)c4ccc(OC)cc34)CC2)nc2c1c(=O)[nH]c(=O)n2C	u	20.6µM	n	n	n
O=C(c1cccnc1)N1CCN(Cc2cccc(F)c2)CC1	n	n	u	n	u
Cc1cc(N(C)NC(=S)Nc2ccccc2)nc(C)n1	n	n	1.84µM	n	n
COC(=O)c1cccc(S(=O)(=O)N2CCC(C)CC2)c1	n	n	n	20.6µM	n
Cc1onc(-c2c(Cl)cccc2Cl)c1C(=O)N/N=C(\N)COc1ccc(Cl)cc1	u	4.1µM	n	n	u
O=C(Nc1ccc(N2CCOCC2)cc1)c1csc(COCCO)n1	x	n	x	u	x
O=c1nc2n(-c3ccccc3F)c3ccccc3cc-2c(=O)[nH]1	x	n	x	u	x
Cn1c(CSCc2ccc(F)cc2)nnc1SCC(=O)N1CCN(c2ccccc2)CC1	u	u	n	16µM	n
O=c1c2ccccc2ccc2ccccc12	n	n	n	u	n
SMILES	ELG1 DNA repair	KB-3-1 tox	SW480 rerep	KB-V1 MDR tox	MCF10A rereplic
Cn1c(=O)c2c(nc(N/N=C/c3ccc(OC(=O)c4ccco4)cc3)n2Cc2ccc(F)cc2)n(C)c1=O	16µM	n	n	n	n
CCn1c(SCC(=O)Nc2ccc(N3CCOCC3)cc2)nnc1-c1ccc(OC)cc1	n	n	n	16.4µM	n
COCCn1c(SCc2nc(N)nc(Nc3ccccc3C)n2)nc2ccccc2c1=O	n	n	n	8.2µM	n
CCOc1ccc(NC(=O)c2cc3c(C)nc4ccccc4c3o2)cc1	8.2µM	u	n	n	n
CN=C1S/C(=C\c2ccc(N3CCOCC3)c(F)c2)C(=O)N1C	n	u	u	16µM	n
COc1ccc(O)c(-c2[nH]ncc2C(=O)c2ccccc2)c1	23µM	n	n	n	n
CCN(Cc1ccccc1)C(=O)Cn1c(=O)cc(C)c2c(C)nn(-c3cccc(F)c3)c21	x	n	x	n	x
Cc1nc(N)nc(N)c1CCCc1ccc(Cl)c(Cl)c1	x	u	n	u	n
CCCC(=O)N/C(N)=N/c1nc(C)c2cc(C)ccc2n1	u	18µM	n	n	n
CC(=O)c1cccc(NC(=O)C2(C)Cc3c(-c4cccc(C(N)=O)c4)ccnc3O2)c1 (stereo unspecified)	x	n	x	n	x
Cc1ccc2cccc(OCC(=O)Nc3cccc(S(=O)(=O)N4CCCC4)c3)c2n1	18µM	x	n	x	u
COc1ccc(CCNC(=O)C(C(=O)c2ccccc2)n2cc(Cl)ccc2=O)cc1OC (stereo unspecified)	n	n	n	16.4µM	n
Cc1ccc(S(=O)(=O)N2CCCCC2)cc1NC(=O)CNC(C)c1ccc(Cl)c(Cl)c1 (stereo unspecified)	n	15µM	n	n	n
COc1cc(SC)ccc1C(=O)Nc1ccc(Cl)cn1	u	u	n	13µM	n
COc1ccc(-c2ccc(C(=O)Nc3ccc(C(C)C)cc3)c3occc23)c(C)c1	x	n	x	n	x
CCCCNc1c(-c2ccc(-c3cccc(Cl)c3)cc2)nc2ccccn12	u	u	n[9.22 µM]	u	u
O=C(Nc1nnc(SCC(=O)N2CCCC2)s1)C1CC(=O)N(c2ccccc2)C1 (stereo unspecified)	n	n	n	n	n
CC(=O)c1cccc(OC(=O)c2cc(S(=O)(=O)N3CCOCC3)ccc2N2CCCC2)c1	9.2µM	u	n	n	n
O=C(c1ccccc1)N1CCN(c2ncnc3sc4c(c23)CCC4)CC1	9.2µM	n	n	n	n
Cc1ccccc1C(=O)N1CCC[C@@H]1C(=O)N1CCC[C@H]1C(=O)NCc1ccncc1	x	n	x	n	x
COCCn1c(SCC(=O)NC2(C#N)CCCCC2)nc2ccccc2c1=O	n	n	n	n	n
O=C(CSCC(=O)N1CCCCC1)Nc1nc(-c2ccc(Cl)s2)cs1	u	n	n	n	n
COc1cc(C(=O)Nc2ccc3nc(N4CCN(C)CC4)cc(C)c3c2)cc(OC)c1OC	u	u	u	n	n
O=C(Nc1ccccc1)N1CCCN(c2c(Cl)cncc2Cl)CC1	u	n	n	n	n
COc1cc(C(=O)OCCCc2cc3ccccc3c(=O)o2)cc(OC)c1OC	u	n	n	n	n
O=C(CSc1nc(Nc2ccccc2)nc(N2CCOCC2)n1)Nc1ccc(Br)cc1F	n	n	u	n	15µM
CC(=NCCc1c(C)[nH]c2ccc(OCc3ccccc3)cc12)C1=C(O)CC(c2ccccc2)CC1=O (stereo unspecified)	u	n	n	u	n
COc1ccccc1NS(=O)(=O)c1ccc(NN=C2CCCC2)c([N+](=O)[O-])c1	n	n	n	2.91µM	n
COc1ccc(C(=O)CCNc2ccc3c(c2)OCCO3)cc1	u	n	u	n	23µM
